Many of the other results were omitted from the sample, so hits are more common in it than they were.
FBPA Giardia inh – blocks Giardia fructose-bisphosphate aldolase activity | Potency, µM (top dose mostly 59.6 µM), most hits filed as inhibitors | 290,000 tested, 0.71% active | purified Giardia FBPA | A8B2U2; also: nearly all actives have a fitted effect of over 55% in size
Target sequence (A8B2U2 whole entry, looked up): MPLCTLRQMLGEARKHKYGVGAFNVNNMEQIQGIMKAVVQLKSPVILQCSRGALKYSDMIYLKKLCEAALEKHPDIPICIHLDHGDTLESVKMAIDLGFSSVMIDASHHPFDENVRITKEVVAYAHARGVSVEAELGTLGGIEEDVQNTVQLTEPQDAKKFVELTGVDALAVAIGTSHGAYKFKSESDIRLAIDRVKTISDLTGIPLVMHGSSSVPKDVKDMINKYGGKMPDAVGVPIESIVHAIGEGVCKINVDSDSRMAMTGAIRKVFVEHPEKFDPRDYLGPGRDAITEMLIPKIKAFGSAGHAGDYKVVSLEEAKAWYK
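Giardia FBPA (40 nM reagent) was preincubated 10 min at RT with compound (up to 57.5 uM final), then substrate plus GAPDH/TPI/NAD/arsenate coupling system with diaphorase/resazurin was added; resorufin fluorescence (525/598 nm) was read after 20 min.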
Shiga inhibitor – Shiga toxin inhibition | inhibition, % at 38.7 µM | 290,000 tested, 9.2% active | Vero cells, Shiga toxin protein synthesis inhibition reporter | AID 2315; in the data active = inhibition mostly above about 28%, no sharp cut-off; inactive = mostly below about 43%
RE007 growth inh – less growth of the S. pombe RE007 Vpr strain; Potency, µM (doses to about 92.2 µM), actives largely listed as inhibitors; 360,000 tested, 0.21% active; S. pombe RE007 Vpr strain, BacTiter-Glo ATP luminescence, 24 h; active = well fitted falling curve with a large enough effect; inconclusive = small, poorly fitted or top-dose-only effect; inactive = no such curve, though single readings can be large or run the other way; also: nearly all actives have a fitted effect of over 50% in size
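Fission yeast strain RE007, carrying one chromosomally integrated HIV-1 vpr copy, was seeded at OD 0.01 in PMG+AL medium with 23 nL pinned compound. After 24 h at 30 °C and 99% humidity, viability was read by BacTiter-Glo luminescence.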
LmPK inh – blocks Leishmania mexicana pyruvate kinase activity; Potency, µM (doses to about 57.5 µM), most hits filed as inhibitors; Q27686; purified LmPK, Kinase-Glo ATP luminescence, 1 h; 290,000 tested, 0.37% active
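ATP generated from ADP (0.1 mM) and PEP (0.5 mM) by 0.1 nM LmPK over 1 h at room temperature (pH 7.2 imidazole buffer) was detected by coupled luciferase luminescence. Values were normalized to uninhibited and no-enzyme wells.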
CHX counter – counter-screen for Shiga toxin inhibitors: cycloheximide protein synthesis inhibition. 300,000 tested, 12% active. cell reporter, cycloheximide protein synthesis inhibition counterscreen. AID 2314. max response, %; in the data active = max response mostly above about 13%, no sharp cut-off; inactive = mostly below about 14%; also: read at 38.3 µM for the half of the compounds with a filed dose
TbPYK inhibitor – inhibitors of Trypanosoma brucei pyruvate kinase; TbPYK enzyme, Kinase-Glo Plus ATP luminescence, 45 min; Potency, µM (highest dose often 76.8 µM), hits mostly inhibitors; Q57TT1; 410,000 tested, 0.12% active; also: nearly all actives have a fitted effect of over 50% in size
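Activity of T. brucei pyruvate kinase was followed by Kinase-Glo Plus luminescence after the enzyme reacted 45 min at room temperature with 130 uM ADP (final) and substrate. Test compounds were added before ADP at multiple concentrations.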
Numbers stand for hits; . = inactive; ? = inconclusive; / = no result shown; [ ] = remark or other dose. Unless noted, calls follow the shape of the dose curve; as a rule, active = well fitted curve in the direction sought with a large enough effect; inconclusive = small, poorly fitted or top-dose-only effect, or another doubt; inactive = no such curve, though single readings can be large; an effect the other way counts as inactive or inconclusive.

SMILES	FBPA Giardia inh	Shiga inhibitor	RE007 growth inh	LmPK inh	CHX counter	TbPYK inhibitor
COC(=O)C1=C(c2ccccc2)c2ccccc2S(=O)(=O)N1CC(=O)Nc1cccc(C(C)=O)c1	/	/	/	/	/	.
CC(C)c1ccc(Nc2nc(CC(=O)O)cs2)cc1	.	108	.	.	49	.
CCn1ccc(C(=O)Oc2ccc(Cl)cc2)n1	.	56	.	.	22	.
CC(=O)Nc1sc2c(c1C(N)=O)CCC2	.	.	.	.	.	.
CC(C)C(=O)N1CCN(c2ccc(NC(=O)c3cccs3)cc2Cl)CC1	.	25	.	.	.	.
CC(C)(C)c1nnc(NC(=O)c2ccc3c(c2)OCO3)s1	.	169.8	.	.	39.5	.
CN(CCc1cnn(C)c1)C(=O)CCc1nnc(CCCc2ccccc2)o1	.	36	.	.	17	.
COc1cccc(-c2cc(C(=O)N3CCCCCC3)no2)c1	.	54	.	.	37	.
O=C1NC2(Nc3ccccc31)C(=O)Nc1ccccc12 (configuration not stated)	.	58.9	.	.	23.6	.
CCN(CC)S(=O)(=O)c1cc(NC(=O)CNc2cccc(S(=O)(=O)N3CCCC3)c2)ccc1C	/	/	.	/	/	.
CNc1ccc(/C=C(\C#N)c2ccccn2)cc1[N+](=O)[O-]	.	69	.	.	45	.
CCC(CC)C(=O)OCC(=O)Nc1cccc([N+](=O)[O-])c1	.	37	.	.	15	.
O=C(c1ccccc1)N1N=C(c2ccccc2)CC1c1cccs1 (configuration not stated)	.	.	.	.	.	.
COC(=O)Cn1cnc2c(cnn2-c2ccccc2)c1=O	.	.	.	.	16	.
CS(=O)(=O)N1CCN(c2ccc(NC(=O)c3ccc([N+](=O)[O-])o3)cc2)CC1	.	52.9	.	.	30.2	.
CN(C)S(=O)(=O)c1ccc2c(c1)N(CC(=O)NCc1cccc(Br)c1)C(=O)CS2	/	/	/	/	/	.
Cc1ccccc1-c1noc(CCC(=O)NC2CCCCC2)n1	.	.	.	.	.	.
Cc1nnc(SCCC(=O)Nc2nc(-c3ccccc3)ns2)s1	.	.	.[3.69 µM]	.	.	/
Cc1cc2oc(=O)cc(Cn3ncc(Cl)c(Cl)c3=O)c2cc1Cl	.	.	?	.	.	.
Nc1cc(=O)[nH]c(SCC(=O)NC2CCCCCCC2)n1	/	/	.	/	/	.
CC(=O)NC(=C(Cl)Cl)S(=O)(=O)c1ccccc1	.	66	.	.	36	.
[O-][n+]1c(/C=C/c2ccccc2)ccc2ccccc21	.	31	.	?	29	.
COc1cccc(S(=O)(=O)Nc2ccc(C(O)(C(F)(F)F)C(F)(F)F)cc2)c1	/	/	.	/	/	.
COc1ccc(CNC(=O)Nc2cc(C)cc(C)c2)cc1	.	48	.	.	24	.
COc1ccc(Cl)cc1NC(=O)[C@H]1O[C@@H]2OC(C)(C)O[C@@H]2[C@H]2OC(C)(C)O[C@H]21	/	/	/	/	/	.
SMILES	FBPA Giardia inh	Shiga inhibitor	RE007 growth inh	LmPK inh	CHX counter	TbPYK inhibitor
C=CCNC(=O)N1CCCC(C(=O)c2cccc(Cl)c2)C1 (configuration not stated)	.	.	.	.	.	.
COC(=O)N1CCC2CC1c1c(Cl)cccc12 (configuration not stated)	/	/	.	/	/	.
COc1ccc(-c2nn(-c3ccccc3)cc2/C=N/NS(=O)(=O)c2ccccc2)cc1	.	.	.	.	.	.
CCCCCc1ccc(-c2cn(Cc3ccc(C)cc3)nn2)cc1	.	.	.	.	.	.
Cc1cccc(NCC(=O)N/N=C\c2ccc[nH]2)c1	.	.	.	.	.	.
O=C(/C=C/c1ccco1)Nc1ccc2c(c1)OCCO2	.	69	.	.	30	.
Cc1ccc(NC2=C(N3CCCCC3)C(=O)c3ccccc3C2=O)cc1	?	107	.	.	50	.

From PubChem
